The results in this text go back to PubChem BioAssay (NCI).

About 83,000 compounds went through this panel and 20% of them were active in at least one assay; those are over-represented in the sample as a whole.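 Activity criterion: percent growth below 10, measured after cells in 96-well plates were exposed to a single compound concentration for 48 hours.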 The source made the active and inactive calls.

The test concerns MDA-MB-468 breast. As to the kind of experiment: NCI-60 one-dose screen, 48 h (100 = growth as untreated, 0 = no growth, -100 = all killed). The following applies: 10 µM unless noted.
For the compound `Cc1c(Cl)cccc1NC(=O)c1sc2nc3c(cc2c1N)CCCC3`, the growth is 15.1% (inactive).
The same measure for `O=C1Nc2ccc3c(c2/C1=C\c1cc2c(cc1Br)OCO2)OCO3`: -11.9% (active); for `COC(=O)/C=C1\SC(=Nc2cccc(Cl)c2)N(CCc2c[nH]c3ccccc23)C1=O`: 54.4% (inactive); for `CCCCCCCCCCCCC1CCC/C=C\CCC(=O)O1` (centres undefined): 100% (inactive).
